# Rows were chosen to be rich in hits. Some 2.9% of all compounds tested hit in one or more screens of this group.
# GLP-1R agonist – activates the human GLP-1 receptor | HEK293 GLP-1R CRE-luciferase, luminescence, 4-6 h; cells express a hypersensitive GLP-1R form | Potency, µM (highest dose often 45.6 µM), without a hit: top-dose activation, hits mostly activators | 380,000 tested, 0.007% active; further: potency means the concentration at half of the fitted maximal effect; % of control where 0% means no effect
# Target sequence (P43220 whole entry, looked up): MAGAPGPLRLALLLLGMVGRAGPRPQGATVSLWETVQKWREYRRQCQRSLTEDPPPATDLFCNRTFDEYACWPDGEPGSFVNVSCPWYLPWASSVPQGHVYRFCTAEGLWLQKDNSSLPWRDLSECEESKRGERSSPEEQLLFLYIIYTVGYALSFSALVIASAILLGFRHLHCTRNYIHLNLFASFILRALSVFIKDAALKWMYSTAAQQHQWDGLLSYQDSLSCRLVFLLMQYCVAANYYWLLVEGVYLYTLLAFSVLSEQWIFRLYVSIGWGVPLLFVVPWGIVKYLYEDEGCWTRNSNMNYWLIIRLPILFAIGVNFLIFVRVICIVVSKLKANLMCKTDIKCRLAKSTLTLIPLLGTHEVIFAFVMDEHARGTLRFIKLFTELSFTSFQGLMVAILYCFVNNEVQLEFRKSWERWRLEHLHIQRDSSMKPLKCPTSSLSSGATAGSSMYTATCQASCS
# GLP1R cytotox – cytotoxicity counter-screen for GLP-1 receptor inverse agonists | HEK293 cAMP-luciferase reporter cells, luminescence, 24 h | Potency, µM (top dose mostly 38.3 µM), for inactives: at the top dose activity change, negative = inhibition, usual class: inhibitors | 410,000 tested, 0.13% active | AID 624418;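 further: loss of luciferase light is scored as toxicity; potency means the concentration at half of the fitted maximal effect; on the % scale 0 is the no-effect control and ±100 the full control effect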
#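 To flag toxic compounds, the library was rerun on cells for 24 hr at 37 deg C and 5% CO2. Viability-linked luminescence was captured 12 min after adding luciferase detection reagent.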
# GLP1R inv ag – inverse agonists of human GLP-1 receptor; HEK293 GLP-1R CRE-luciferase, luminescence, 24 h; GLP-1R form is constitutively active; Potency, µM (top dose mostly 38.3 µM), without a hit: at the highest dose activity change, negative = inhibition, actives largely listed as inhibitors; 410,000 tested, 1.6% active; AID 624417; further: potency means the concentration at half of the fitted maximal effect; on the % scale 0 is the no-effect control and ±100 the full control effect; nearly all actives have a fitted effect of over 55% in size
#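 Luminescence readout: a drop in cAMP-driven luciferase signal flags inverse agonism at a constitutively active GLP-1R stably expressed in HEK293. Compound exposure lasted 24 hr at 37 deg C, 5% CO2.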
# LDHA inh – inhibitors of human lactate dehydrogenase A | P00338 | purified LDHA, NADH/diaphorase-resazurin fluorescence; stronger effect = lower value | activity change, % (values are at about 110 or 230 µM) | 480,000 tested, 0.15% active; in the data active means activity change below about -30%; inconclusive means mostly about -25% to -30%;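 further: plate controls were DMSO wells for no effect and wells without enzyme for full effect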
#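 Enzyme activity of human lactate dehydrogenase 5 (2 nM; 0.06 mM NADH, 0.2 mM pyruvate, 5 min, RT) is measured via a resazurin/diaphorase fluorescence readout of residual NADH.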
# p53 reactivation – mutant p53 re-activation in reporter cells; Potency, µM (highest dose often 92.2 µM), without a hit: top-dose activity change, positive = activation, hits mostly activators; 320,000 tested, 0.063% active; H1299 p53-A138V BP100-luciferase reporter, luminescence, 24 h; further: potency means the concentration at half of the fitted maximal effect; % of control where 0% means no effect; nearly all actives have a fitted effect of over 45% in size
#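 p53-null H1299 cells stably carrying temperature-sensitive p53-A138V and a BP100-luciferase reporter were pinned with compounds (4-point, 1:5 series) and held 24 hrs at 37 deg C. Luminescence was read 10 min after detection reagent.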
# ClpP mod – qHTS Assay for Activators of ClpP | AID 651965, 2013 | Potency, µM (top dose mostly 57.5 µM), for inactives: at the highest dose activity change, negative = active | 340,000 tested, 1.9% active | ATP-dependent Clp protease proteolytic subunit (Bacillus subtilis (strain 168)), P80244 | purified B. subtilis ClpP, FRET peptide cleavage, 20 min; active means well fitted falling curve with a large enough effect; inconclusive means small, poorly fitted or top-dose-only effect; inactive means no such curve, though single readings can be large or run the other way; further: potency means the concentration at half of the fitted maximal effect; the source files actives as falling curves though it sought activators and does not explain the sign; nearly all actives have a fitted effect of over 65% in size
# Target sequence (P80244 whole entry, looked up): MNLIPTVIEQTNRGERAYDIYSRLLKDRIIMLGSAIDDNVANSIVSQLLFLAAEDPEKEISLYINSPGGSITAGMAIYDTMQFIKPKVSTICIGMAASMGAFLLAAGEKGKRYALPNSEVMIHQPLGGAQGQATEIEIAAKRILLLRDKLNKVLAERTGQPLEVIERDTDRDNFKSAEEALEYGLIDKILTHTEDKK
#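 FRET quenching reversal measured ClpP activation: 10 microg/mL B. subtilis ClpP at pH 8 with the FRET-FV decapeptide, read at 430 nm after 320 nm excitation. The 20-min minus 0-min signal was scaled between DMSO/no-enzyme wells and ADEP (5.8 microM final).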
# Numbers without * were called inactive; i = inactive; ? = inconclusive; . = no result given; ! = not confirmed by another sample; [ ] = dose if it differs, or a comment. Unless noted, the call rests on the fitted dose curve; in most records, active means well fitted curve in the direction sought with a large enough effect; inconclusive means small, poorly fitted or top-dose-only effect, or another doubt; inactive means no such curve, though single readings can be large; an effect the other way counts as inactive or inconclusive.
SMILES,GLP-1R agonist,GLP1R cytotox,GLP1R inv ag,LDHA inh,p53 reactivation,ClpP mod
O=C1CC(c2cc3c(cc2Br)OCO3)C2=C(CCCC2=O)N1 (centres undefined),-1%,-6%,0%,-4,-1%,25µM*
COc1ccc(CNC(=O)c2cnc3sc(N4CCOCC4)nn3c2=O)cc1,.,11%,6%,-6,.,?
CCOc1ccc(CNC(=O)c2ccc(-c3nc(CS(=O)(=O)c4ccccc4)c(C)o3)cc2)cc1,.,6%,8%,-35*,.,-17%
Cc1ccsc1/C=C(\C(=O)c1ccc(OC(C)C)cc1)c1nc2ccccc2o1,9%,2%,4µM*,-4,?,.
CCOc1nc(-c2ccccc2)ccc1-c1noc(-c2ccncc2)n1,0%,2%,19%,1,-4%,-25%
C=CCN1C(=O)/C(=C\c2ccc(Cl)cc2)N=C1SCC(=O)NC1CCCCC1,-20%,4%,19%,-4,-1%,-1%
C/C(=N\NC(=O)c1ccccc1OCc1ccc(F)cc1)c1ccccn1,15%,?,5µM*,-12,?,2%
COc1cc(CN2CCNC(=O)C2CC(=O)O)cc(OC)c1 (centres undefined),6%,6%,17%,-6,1%,.
COc1ccc2oc(C(=O)OCC(=O)Nc3ccccc3)c(C)c2c1,-1%,4%,3%,-8,10%,28µM*
Cc1nc2cc(NC(=O)N3CCN(c4ccccn4)CC3)ccc2o1,1%,4%,4%,6,.,25µM*
c1ccc(CNc2nc3ccccc3c3nc(-c4ccccc4)nn23)cc1,.,-1%,-2%,-6,.,25µM*
CCNC(=S)N/N=C(\C)c1cccc(C(F)(F)F)c1,16%,4.5µM*,4.5µM*,-4,6%,.
CCN1CCN(c2cc(C)c3cc(NC(=S)NCc4cccs4)ccc3n2)CC1,17%,?,?,1,16%,-15%
Cc1ccc(Oc2nc(-c3ccccc3)ncc2S(=O)(=O)c2ccc(C)cc2)cc1,-4%,55%,10%,-2,-2%,22µM*
Cc1cc(Nc2cccc(Cl)c2)nc2ccc(NC(=O)Cc3ccc(Cl)cc3)cc12,-6%,-24%,5.6µM*,1,.,4%
COC(=O)CCc1c(C)[nH]c(C(=O)OCc2ccccc2)c1C,10%,-17%,?,-5,-2%,-3%
Cc1cc(N2CCOCC2)nc(N2CCOCC2)c1C#N,20%,5%,83%,-4,.,-2%
CCc1ccc(CNC(=O)c2cnc3sc(N(CC)CC)nn3c2=O)cc1,.,0%,-4%,-11,.,13µM*
O=C(N/C(=C/c1cccnc1)C(=O)N1CCCCCC1)c1cccc(Br)c1,-1%,-5%,?,-1,7%,-2%
O=C(CSc1nc2ccccc2o1)Nc1nc2ccccc2s1,-7%,-3%,-4%,-7,?,11%
O=C(CN(CC1CCCO1)C(=O)CCC(=O)Nc1ccccn1)NCc1ccccc1 (centres undefined),7%,-13%,2%,0,2%,0%
CC(C)OC(=O)c1cc2c(ccn2C)n1CC(=O)N(Cc1ccccc1)c1ccc(F)cc1,-2%,?,?,0,7%,32µM*
Cc1ccc(N(C)S(=O)(=O)c2cccc(C(=O)NC3CC(C)(C)NC(C)(C)C3)c2)cc1,0%,-2%,11µM*,-4,-6%,.
Cn1c(SCc2nnc3n2CCCCC3)nc2ccccc21,-5%,11%,11%,-9,3%,1%
COc1cccc(NC(=O)C(c2ccccc2)N2CCCCC2)c1 (centres undefined),6%,-2%,?,-4,-2%,.
SMILES,GLP-1R agonist,GLP1R cytotox,GLP1R inv ag,LDHA inh,p53 reactivation,ClpP mod
COC(=O)c1sccc1NC(=O)c1cc2c(s1)CCCC2,1%,1%,-4%,6,9%,35µM*
CC1=CS/C(=C(/C#N)C(=O)N2CCOCC2)N1c1ccccc1,3%,10%,22%,-3,0%,-1%
Cc1ccc(-c2cc(N)n3nc(-c4ccc(C)cc4)cc3n2)cc1,-12%,?,0%,-9,6%,13µM*!
CC(C)C(=O)Nc1cccc(COc2ccc(CN(CCc3ccccc3)C(=O)OC(C)(C)C)cc2)c1,-1%,13%,6.3µM*,1,.,-3%
CCCOc1ccccc1C1C(C(=O)OC)=CN(C(C)C)C=C1C(=O)OC,12%,i,?,-3,-7%,16µM*
CCOc1ccccc1-c1nn2c(Cc3ccccc3)nnc2s1,30%,7%,-1%,-3,-9%,25µM*
O=C(c1cccs1)N1CCN=C1SCc1cccnc1,4%,-7%,-4%,-1,-2%,3%
CCOC(=O)CN(C(=O)CSc1nnc(-c2cccc(OC)c2)o1)c1ccc(F)cc1,7%,-16%,-30%,-2,1%,2%
CCCCn1c(O)c(N=Nc2ccccc2O)c2ccccc21,2%,2%,?,5,40µM*,-10%
COc1ccc(-c2nc3c(-c4ccccc4)cnn3cc2C)cc1F,6%,6%,14%,-2,3%,.
O=C(NNC(=O)c1cc2ccccc2cc1O)Nc1ccc(Br)cc1,-15%,0%,10%,0,-2%,28µM*
C[C@@H]1NC(=O)c2cc([N+](=O)[O-])cc(I)c2OCC[C@@H](C(N)=O)NC(=O)[C@H](CCCCN)NC1=O,-1%,0%,6%,1,8%,2%
CCCCOC(=O)Cc1c(O)c2ccccc2[nH]c1=O,-13%,-15%,4%,-1,-2%,?
COc1ccc(-c2oc3ncn4nc(COc5c(C)cccc5C)nc4c3c2-c2ccc(OC)cc2)cc1,.,4%,2%,-2,.,4%
Cn1c2ccccc2c2c(C(=O)NCCCN3CCCC3=O)cn(C3CCCCC3)c(=O)c21,12%,-28%,-25%,-2,-2%,14µM*
Cc1ccc(-c2ccc(=O)n(CC(=O)NCc3ccco3)n2)cc1,14%,-24%,0%,-2,-4%,-13%
CC(=O)n1cc(N(C(=O)CCl)c2ccc([N+](=O)[O-])cc2)c2ccccc21,-1%,?,?,-1,-16%,.
CCN1C(=O)c2cccc3c(S(=O)(=O)NC(Cc4c[nH]c5ccccc45)C(=O)O)ccc1c23 (centres undefined),-3%,-7%,0%,3,5%,3%
COc1ccccc1-c1sc2ccccc2c1-c1ccc(O)cc1,9%,0%,?,-4,-1%,20µM*
Cc1cccc(OCCSCc2ccc(C(=O)Nc3ccccc3)cc2)c1,.,.,.,8,.,.

# Compound activity (PubChem BioAssay)
